The supplement of paper PMC13380429

Test system: Vero E6 infected with SARS-CoV-2
Assay: inhibition of SARS-CoV-2 cytopathic effect; higher = more antiviral protection, active = above 15
Details: 48 h

Measured: inhibition of SARS-CoV-2 cytopathic effect

Nc1cc(C(F)(F)F)c(-c2cc(N3CCOCC3)nc(N3CCOCC3)n2)cn1 [buparlisib]
inactive: 1 nM 2.05% | 8.33 nM 0.38% | 100 nM -0.73% | 833.33 nM -3.58% | 10000 nM -12.6%

C/C(=C\C(N)C(=O)O)CP(=O)(O)O (stereo not given)
inactive: 1 nM -2.33% | 8.33 nM -2.58% | 100 nM 0.17% | 833.33 nM 5.33% | 10000 nM -3.57%

COc1cc(-c2ccc(=O)[nH]n2)ccc1OC(F)F [zardaverine]
inactive: 1 nM 0.13% | 8.33 nM 1.54% | 100 nM 0.67% | 833.33 nM 0.7% | 10000 nM 2.13%

CCCC(=O)Nc1ccc(OCC(O)CNC(C)C)c(C(C)=O)c1 (stereo not given) [acebutolol]
inactive: 1 nM 4.4% | 8.33 nM 2.88% | 100 nM 3.43% | 833.33 nM -2.09% | 10000 nM 3.92%

COc1cc2c(cc1OC)[C@@H]1Cc3ccc(OC)c(OC)c3CN1CC2 [rotundine]
inactive: 1 nM -0.42% | 8.33 nM -2.68% | 100 nM -1.22% | 833.33 nM 4.97% | 10000 nM 3.54%

Cn1c(=O)c2c(ncn2C)n(C)c1=O [caffeine]
inactive: 1 nM -0.58% | 8.33 nM 1.54% | 100 nM -0.63% | 833.33 nM 2.87% | 10000 nM 3.35%

COC1=C(OC)C(=O)C(CCCCCCCCCCO)=C(C)C1=O [idebenone]
inactive: 1 nM -0.23% | 8.33 nM -3.04% | 100 nM -0.1% | 833.33 nM 0.64% | 10000 nM 0.26%
